Drawing on ChEMBL document CHEMBL1157539, “Thousands of chemical starting points for antimalarial lead identification” (Nature, 2010), this text covers Inhibition for 40 compounds.

This test relates to Plasmodium falciparum. Put plainly: GSK_TCMDC: Inhibition of Plasmodium falciparum 3D7 in whole red blood cells, using parasite LDH activity as an index of growth. Test compounds present at 2uM. It counts as functional.
The term Inhibition denotes the percentage by which the read-out fell short of the control. High values mean a response far below the control, low ones a response near the control. With `COc1cc(NC(=O)c2nn(CCCN3CCC(N4CCCC4)CC3)cc2-c2ccc(Cl)c(Cl)c2)cc(OC)c1OC`, the Inhibition was found to be 100%.

For `O=C(NCCCN1CCOCC1)c1ccc(-c2cccc(NC(=O)c3ccc(Cl)c(Cl)c3)c2)cc1`, the Inhibition was 100%.

The compound `CCN(CC)CCN(Cc1ccc(-c2ccc(C(F)(F)F)cc2)cc1)C(=O)Cn1c(CCc2cccc(F)c2F)cc(=O)c2c1CCCC2.O=C(O)C(O)C(O)C(=O)O` returned an Inhibition of 100%.

Regarding `Cc1c(F)cc(C(=O)NC2CC2)cc1-c1ccc2c(cnn2S(=O)(=O)c2ccc(Cl)s2)c1`, the Inhibition worked out at 81%. For `Cc1cc2nc(-c3ccc(C(=O)NCc4ccc(Cl)c(Cl)c4)cc3)[nH]c2cc1C` the value was 96%; for `CC(C)CC1(C(=O)OC(C)(C)C)CC(C(=O)OC(C)(C)C)C(c2cccs2)N1C(=O)c1ccc(C(C)(C)C)cc1` (stereo not given), 100%; for `CN1CCc2cc(O)c(NS(=O)(=O)c3ccc(-c4ccc(Cl)cc4)cc3)cc2CC1.Cl`, 100%. `COc1ccc2nccc(N3CCC(NCc4ccc5c(n4)NC(=O)CS5)CC3)c2n1` registered an Inhibition of 100%. On to `O=C(O)C(F)(F)F.OCC1CCN(Cc2cccc(-c3ccc(-c4nc5cc(C(F)(F)F)ccc5[nH]4)cc3)c2)CC1`, for which the Inhibition turned out to be 100%.

For `CNCCNCc1cccc(-c2ccc(-c3nc4cc(C(F)(F)F)ccc4[nH]3)s2)c1.O=C(O)C(F)(F)F`, the Inhibition is given as 98%. `OC(CNc1ccnc(Nc2ccc(Cl)cc2)n1)c1ccc(C(F)(F)F)cc1` (stereo not given) returned an Inhibition of 100%. Regarding `COc1c(C2CCN(CCCCNC(=O)c3cccc(-c4ccc(C(F)(F)F)cc4)c3)CC2)ccc2c1CCCC2`, the Inhibition stood at 92%. The value for `CC(C)C[C@H](NC(=O)c1cc2ccccc2s1)C(=O)N[C@H]1CCN(Cc2ccc(OC[C@@H]3CCCN3C)c(Cl)c2)C1.O=C(O)C(F)(F)F` was 100%.

As to `Cc1cccc2nc(-c3ccc(-c4cccc(CN5CCCC(N)C5)c4)s3)[nH]c12.O=C(O)C(F)(F)F` (stereo not given), the Inhibition stood at 100%.

`CCOC(=O)c1cnc2c(OC)cc(OC)c(Cl)c2c1Nc1cccc(C)c1C` yielded an Inhibition of 100%. Take `Cc1[nH]c(C)c(-c2ccc(-c3cccc(Cl)c3)nc2)c(=O)c1Br`: the Inhibition was found to be 96%. As to `COc1ccc(NC(=O)/C=C/c2ccccc2Cl)cc1OCCN1CCC(O)(c2ccc(Cl)c(C(F)(F)F)c2)CC1.Cl`, the Inhibition worked out at 100%.

`Cc1ccc(CNC(=O)c2cc3c(=O)n4cccc(C)c4nc3n(CCN3CCOCC3)c2=N)cc1` showed an Inhibition of 97%.

As for `COc1ccc(-c2ccc([N+](=O)[O-])cc2C(=O)NCC(C)Oc2ccc(C(F)(F)F)cc2)cc1` (stereo not given), the Inhibition is listed as 100%. `CO/C(=C\C=C/c1cc2cc(Cl)c(Cl)cc2[nH]1)C(=O)NC1CC(C)(C)N(C)C(C)(C)C1` returned an Inhibition of 93%.

For the compound `COc1ccc2nccc(N3CCC(CCNCc4ccc5c(n4)NC(=O)CS5)CC3)c2c1.Cl`, the Inhibition stood at 100%. The compound `O=C(O)C(F)(F)F.O=S(=O)(NCCN1CCCC1)c1ccc(-c2ccc(CNCc3ccccc3)cc2)cc1` displayed an Inhibition of 99%. For `ON=C1CCc2cc(-c3cc(-c4ccc(OC5CCNCC5)cc4)oc3-c3ccncc3)ccc21` the value was 100%; for `CN(C)Cc1cc(Nc2ccnc3cc(Cl)ccc23)ccc1O.Cl`, 100%; for `Br.CCC(ON1C(N)=NC(N)=NC1(C)C)c1ccc(Cl)cc1` (stereo not given), 91%.

Turning to `CCN(CC)/C(=N\C(=N)NCCCCCCNC(=N)/N=C(\Nc1ccc(Cl)cc1)N(CC)CC)Nc1ccc(Cl)cc1`, the Inhibition stood at 97%. As to `Clc1cc(Nc2ccnc3ccc(Br)cc23)ccc1Oc1ccc2ccccc2c1Cl`, the Inhibition is on record as 100%. As for `CCCCCCCCN1CCCN(C(=O)c2cccc(NC(=O)Nc3ccc4ccccc4c3)c2)CC1.O=C(O)C(F)(F)F`, the Inhibition is given as 97%. In the case of `CN1CCN(CC(O)CNC(=O)Nc2ccc(Cl)cc2)CC1.O=C(O)C(F)(F)F` (stereo not given), the Inhibition turned out to be 99%. For `COc1cc(F)c2nccc([C@@H](O)CN3CCC(NCc4ccc5c(n4)NC(=O)CS5)C(F)C3)c2c1.Cl` (stereo not given in full) the value was 87%.

As to `CCc1c(C)c(C#N)c2nc3ccccc3n2c1NCc1ccco1`, the Inhibition came to 99%. For `COc1ccc(Nc2ncc(C#N)c(Nc3ccccc3C(N)=O)n2)cc1N1CCN(C)CC1.Cl` the value was 93%. For `O=C(/C=C/c1ccc(Cl)c(Cl)c1)NCCCCCN1CCCN(C(=O)Nc2cc(F)cc(F)c2)CC1` the value was 94%; for `CN1CCN(c2ccc(Nc3ncc(C#N)c(Nc4ccccc4C(N)=O)n3)cc2)CC1.Cl`, 92%. On to `CC(C)C[C@H](NC(=O)c1ccc(OCCN2CCOCC2)cc1)C(=O)N[C@H](/C=N/N1CCN(C)C1=O)CCc1ccccc1`, for which the Inhibition was found to be 90%.

Compound `Cl.O=C(CNC1=NCCN1)Nc1ccc(NC(=O)Nc2ccc(NC(=O)CNC3=NCCN3)cc2)cc1` gave an Inhibition of 90%. For `COc1cccc(NC(=O)[C@H](C(C)C)n2c(=O)[nH]c3ccccc3c2=O)c1` the value was 100%. `Cc1cc(Nc2ccc(C)c(Cl)c2)n2nc(C(F)(F)F)nc2n1` returned an Inhibition of 98%. `CN1CCN(c2ccc(Nc3nccc(-c4cnn5ncccc45)n3)cc2Cl)CC1` returned an Inhibition of 95%.

In turn, `O=C(O)C(F)(F)F.O=S(=O)(NCCN1CCCC1)c1cccc(-c2ccccc2CNC2Cc3ccccc3C2)c1` gave an Inhibition of 99%.
